Data published in PubChem BioAssay.
Values without a mark were called inactive. The rule behind the calls is not given here.

Target: Pantothenate synthetase (Mycobacterium tuberculosis (strain ATCC 25618 / H37Rv)) (UniProt P9WIL5)
Test: Coupled enzyme confirmation of inhibitors against recombinant Mtb PanC (AID 375);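 note: 0% = full reaction with vehicle and 100% = no enzyme background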
Details: coupled enzyme assay; at 10 µM, stronger effect = higher value

Chain of Pantothenate synthetase (Mycobacterium tuberculosis (strain ATCC 25618 / H37Rv)) (P9WIL5 whole entry, looked up): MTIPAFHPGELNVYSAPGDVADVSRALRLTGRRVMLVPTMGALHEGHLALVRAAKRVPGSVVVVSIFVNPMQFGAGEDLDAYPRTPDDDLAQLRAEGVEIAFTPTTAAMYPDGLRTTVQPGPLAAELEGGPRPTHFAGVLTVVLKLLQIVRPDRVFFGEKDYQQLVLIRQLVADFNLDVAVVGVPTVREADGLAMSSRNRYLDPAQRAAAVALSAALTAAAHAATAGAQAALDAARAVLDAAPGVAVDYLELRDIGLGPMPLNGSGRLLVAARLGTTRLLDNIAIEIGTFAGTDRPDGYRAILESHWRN

Compound | inhibition [%]
O=C(CSc1nnc(Cc2ccccc2)n1-c1cccc(Cl)c1)N1CCOCC1 | 0
CCCCn1c(SCc2cccnc2)nc2c1c(=O)n(C)c(=O)n2C | 0
Cc1ccc(SCCC(=O)N(C)C)cc1 | 0
COCCN(Cc1cc2cccc(C)c2[nH]c1=O)C(=O)c1ccccc1 | 0
Cc1ccc(-n2nnnc2SCC(=O)N2CCN(C(=O)c3ccco3)CC2)c(C)c1 | 0
Cc1ccc(NC(=O)COS(=O)c2ccc(C)cc2)cc1 (stereo not given) | 0
COc1cccc(C(=O)Nc2ccc(NC(C)=O)cn2)c1 | 0
CCc1ccccc1N1CC23C=CC(O2)C(C(=O)O)C3C1=O (stereo not given) | 0
COc1ccc(C(=O)Nn2c(C3CCC3)nc3ccccc3c2=O)c(OC)c1 | 0
CCNc1ccc(S(=O)(=O)C(F)(F)F)cc1NC(=O)C12CCC(CC1)C2 | 0
CCc1ccc(C=NC23CN4CN(CN(C4)C2)C3)s1 | 0
O=c1c(CN2CCN(Cc3ccccc3)CC2)coc2ccc(Cl)cc12 | 0
O=C1CN(C(=O)COC(=O)c2ccccc2NC(=O)c2ccco2)c2ccccc2N1 | 0
COc1ccc(N2CCN(c3nc4c(c(=O)[nH]c(=O)n4C)n3CCCc3ccccc3)CC2)cc1 | 13
CN(C)c1cccc(N=C2C=C(N3CCOCC3)CC(C)(C)C2)c1 | 0
CCN(CC)CCN1C(=O)C(O)=C(C(=O)c2cccs2)C1c1ccc(C)o1 (stereo not given) | 0
O=C(CSc1ncnc2c1oc1ccccc12)Nc1ccccc1C(F)(F)F | 0
Cc1ccc2cc(C#N)c(N3CCCC3)nc2c1C | 4
Cc1c(C)[n+](=O)c2c(n1[O-])CCCCC2 | 1
CCCCCCCCCCCCCCCC(O)C(N)CO (stereo not given) | 0

Compound | inhibition [%]
COc1ccc2cc3cc(C(=O)NCC4CCCO4)oc3nc2c1 (stereo not given) | 3
CCCNC(=O)NS(=O)(=O)c1ccc(Cl)cc1 | 5
O=C(Nc1nc(-c2ccc(S(=O)(=O)N3CCCCCC3)cc2)cs1)c1cccs1 | 0
CN=c1sc2ccccc2n1CC(O)COCc1ccco1 (stereo not given) | 0
c1ccc(-n2c(Sc3cnccn3)nnc2-c2cccs2)cc1 | 0
COCCn1c(=O)[nH]c2cc(C(=O)NCCCN3CCN(c4ccc(F)cc4)CC3)ccc2c1=O | 0
O=C(CCCc1cccs1)Nc1nc2c(s1)CCCC2 | 2
COc1cc2c(N3CCOCC3)cc(O)c(CC(=O)Nc3ccccc3)c2cc1OC | 7
O=C(c1ccc2c(c1)OCO2)N1CCCN(C(=O)c2ccc3c(c2)OCO3)CC1 | 0
COc1ccc(CCNC(=O)c2ccncc2)cc1OC | 4
CCCCc1cc2c(c(NC(C)=O)n1)c(=O)oc1ccccc12 | 0
O=C(NCC1COc2ccccc2O1)C1CCCN(S(=O)(=O)c2cnc[nH]2)C1 (stereo not given) | 0
CC1(c2ccc(OC(F)F)cc2)NC(=O)N(CC(=O)Nc2ccc3c(c2)OCO3)C1=O (stereo not given) | 3
Cc1nc(NC(=O)C2CC3CCCC(C2)C3=O)sc1C (stereo not given) | 0
O=C1C2ON(c3ccccc3)C(c3cccnc3)C2C(=O)N1c1ccccc1 (stereo not given) | 4
C=CCSc1nnc2n(-c3ccccc3OC)c(=O)c3c4c(sc3n12)CCC4 | 0
O=C1CCCc2nc(N3CCCCC3)sc21 | 5
NC(=O)COC(=O)CNC(=O)c1ccc(Cl)cc1 | 0
Cc1nnc(N2C(=O)c3oc4ccccc4c(=O)c3C2c2ccco2)s1 (stereo not given) | 2
COc1ccc(Cl)cc1Nc1nc(NCCO)nc(N2CCCC2)n1 | 9
